Potency and affinity values are given separately. Activity calls are given as the source filed them.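 The calls were made as follows: active = fitted half-maximal dose no more than twice the top valid tested dose, for compounds that lower signal; inconclusive = fit invalid, or curve flat with activity between -70 and -30; inactive = potency past limit, curve flat within ±30, or signal increasing.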
The compounds below were run against NAD-dependent protein deacylase sirtuin-5, mitochondrial (Homo sapiens) (UniProt Q9NXA8) (assay: blockers of sirtuin-5 peptide desuccinylation – biochemical, fluorescence imaging, cherry-pick, set 6, dose response (AID 720597;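 also: lower AMC signal can also come from blocking the trypsin step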)). Details: Purified SirT5, succinyl-peptide-AMC/trypsin fluorescence; series mostly up to 15 µM.
Sequence of NAD-dependent protein deacylase sirtuin-5, mitochondrial (Homo sapiens) (Q9NXA8 whole entry, looked up): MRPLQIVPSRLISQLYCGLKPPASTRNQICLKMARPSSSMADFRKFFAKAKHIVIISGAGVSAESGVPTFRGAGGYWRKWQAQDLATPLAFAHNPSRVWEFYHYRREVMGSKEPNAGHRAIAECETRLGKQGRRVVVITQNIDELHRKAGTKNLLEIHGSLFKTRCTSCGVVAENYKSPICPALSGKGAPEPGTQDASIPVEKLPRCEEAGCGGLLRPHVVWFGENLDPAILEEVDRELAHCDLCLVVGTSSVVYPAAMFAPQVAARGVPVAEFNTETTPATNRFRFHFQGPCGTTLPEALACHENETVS

outcome, inactive:
Cc1ccc(S(=O)(=O)N(C)C[C@H]2Oc3ncc(-c4ccncc4)cc3C(=O)N([C@@H](C)CO)C[C@@H]2C)cc1
CCCC#Cc1ccc2c(c1)O[C@@H](CN(C)C(=O)c1ccccc1F)[C@@H](C)CN([C@@H](C)CO)S2(=O)=O
Cc1ccc(S(=O)(=O)N(C)C[C@@H]2OCCCC[C@@H](C)Oc3ccc(NS(=O)(=O)c4ccccc4)cc3C(=O)N([C@H](C)CO)C[C@H]2C)cc1
C[C@H](O)C#Cc1ccc2c(c1)O[C@H](CN(C)Cc1ccc(-c3ccccc3)cc1)[C@@H](C)CN([C@@H](C)CO)S2(=O)=O
COCCNC(=O)c1cc2c(c(-c3cccc(-c4cccc(F)c4)c3)n1)[C@H](CCO)N([S@@](=O)C(C)(C)C)C2
C[C@H]1CN([C@@H](C)CO)C(=O)Cc2cc(NS(=O)(=O)c3ccc(Cl)cc3)ccc2O[C@@H]1CN(C)Cc1ccc(Oc2ccccc2)cc1
CCCNC(=O)N1[C@H](CO)[C@H](c2ccccc2)C12CN(C(=O)CC1CC1)C2
C[C@@H]1CN([C@@H](C)CO)S(=O)(=O)c2ccc(C#Cc3cccc(F)c3)cc2O[C@@H]1CN(C)S(=O)(=O)c1ccccc1F
O=C(NC1CCCCC1)[C@@H]1[C@@H](CO)[C@@H]2Cn3c(cccc3=O)[C@@H]2N1CC1CCCC1
CC(C)CC#Cc1ccc2c(c1)O[C@H](CN(C)C(=O)C1CCCCC1)[C@H](C)CN([C@@H](C)CO)S2(=O)=O
CCCC#Cc1ccc([C@@H]2[C@@H](CO)N3CCCCN(S(=O)(=O)Cc4ccccc4)C[C@H]23)cc1
C[C@@H]1CN([C@@H](C)CO)C(=O)c2c(c3ccccc3n2C)-c2ccccc2CO[C@@H]1CN(C)Cc1cccc2c1OCCCO2
COc1ccccc1S(=O)(=O)N(C)C[C@@H]1Oc2cc(C#CCC(C)C)ccc2S(=O)(=O)N([C@H](C)CO)C[C@H]1C
C[C@H]1CCCCO[C@H](CN(C)C(=O)Nc2ccc(C(F)(F)F)cc2)[C@@H](C)CN([C@@H](C)CO)C(=O)c2cc(NS(=O)(=O)c3ccc(Cl)cc3)ccc2O1
CC(C)CC#Cc1ccc2c(c1)O[C@H](CN(C)S(=O)(=O)c1cccc(F)c1)[C@@H](C)CN([C@@H](C)CO)S2(=O)=O
C[C@@H]1CN([C@H](C)CO)C(=O)c2cc(NS(=O)(=O)c3ccc(F)cc3)ccc2O[C@@H](C)CCCCO[C@@H]1CN(C)S(=O)(=O)c1ccc(Cl)cc1
CO[C@H](CN(C)Cc1nccs1)[C@@H](C)CN([C@@H](C)CO)S(=O)(=O)c1ccc(C)cc1
C[C@@H]1CCCCO[C@@H](CN(C)C(=O)Nc2ccc(C(F)(F)F)cc2)[C@H](C)CN([C@@H](C)CO)C(=O)c2cc(NS(=O)(=O)c3ccc(Cl)cc3)ccc2O1
COc1ccc(S(=O)(=O)Nc2ccc3c(c2)C(=O)N([C@H](C)CO)C[C@@H](C)[C@@H](CN(C)Cc2ccc(Oc4ccccc4)cc2)O3)cc1
O=C(C[C@H]1CC[C@@H](NC(=O)c2ccccc2)[C@H](CO)O1)NCCc1ccncc1
C[C@@H]1CCCCO[C@@H](CN(C)Cc2ccc(C(F)(F)F)cc2)[C@H](C)CN([C@@H](C)CO)C(=O)c2cc(NS(=O)(=O)c3ccc(F)cc3)ccc2O1
COc1cccc(NC(=O)N(C)C[C@@H]2Oc3cc(C#Cc4ccccc4)ccc3S(=O)(=O)N([C@H](C)CO)C[C@H]2C)c1
CC(C)NC(=O)Nc1ccc2c(c1)C(=O)N([C@@H](C)CO)C[C@H](C)[C@H](CN(C)C(=O)NC(C)C)OCCCC[C@@H](C)O2
CC(C)C#Cc1cnc2c(c1)C(=O)N([C@@H](C)CO)C[C@@H](C)[C@H](CN(C)C(=O)CN1CCOCC1)O2
Cc1ccc(S(=O)(=O)N(C)C[C@@H]2OCc3ccccc3-c3c(n(C)c4ccccc34)C(=O)N([C@H](C)CO)C[C@@H]2C)cc1
C[C@@H]1CN([C@@H](C)CO)C(=O)c2cc(NC(=O)Cc3cn(C)c4ccccc34)ccc2O[C@H]1CN(C)Cc1ccc(Cl)c(Cl)c1
O=C(NC1CCCC1)N[C@@H]1CC[C@H](CC(=O)N2CCOCC2)O[C@H]1CO
Cc1ccc(S(=O)(=O)N(C)C[C@H]2OCCCC[C@H](C)Oc3ccc(NS(=O)(=O)c4ccccc4)cc3C(=O)N([C@@H](C)CO)C[C@@H]2C)cc1
CS(=O)(=O)Nc1ccc2c(c1)[C@H]1C[C@@H](CC(=O)NCCc3ccccc3)O[C@@H](CO)[C@H]1O2
O=C(C[C@H]1C[C@@H]2c3cc(NC(=O)Nc4ccc(C(F)(F)F)cc4)ccc3O[C@@H]2[C@@H](CO)O1)NCc1ccc2c(c1)OCO2
Cc1ccc(S(=O)(=O)N(C)C[C@H]2OCCCC[C@@H](C)Oc3ccc(NS(=O)(=O)c4ccccc4)cc3C(=O)N([C@@H](C)CO)C[C@H]2C)cc1
C[C@H]1CN([C@@H](C)CO)S(=O)(=O)c2ccc(C#Cc3cccc(F)c3)cc2O[C@@H]1CN(C)S(=O)(=O)c1ccccc1F
O=C(Cc1ccncc1)N[C@H]1CC[C@H](CCn2cc(-c3ccccc3F)nn2)O[C@@H]1CO
CCS(=O)(=O)N1CC2(C1)CN(S(=O)(=O)c1cn(C)cn1)[C@@H](CO)c1[nH]c3cc(OC)ccc3c12
O=C(Nc1ccc2c(c1)OCO2)N[C@H]1CC[C@H](CCNC(=O)C2CC2)O[C@@H]1CO
C[C@H]1CN([C@@H](C)CO)S(=O)(=O)c2ccc(C#Cc3ccc(F)cc3)cc2O[C@@H]1CN(C)C(=O)NC1CCCCC1
C[C@H]1CN([C@@H](C)CO)S(=O)(=O)c2ccc(C#Cc3ccc(F)cc3)cc2O[C@H]1CN(C)C(=O)NC1CCCCC1
CCOc1ccc(C)cc1S(=O)(=O)n1ccnc1C
C[C@H]1CN([C@@H](C)CO)C(=O)c2cc(NC(=O)Cc3ccccc3)ccc2O[C@@H]1CN(C)Cc1ccc(Oc2ccccc2)cc1
COc1ccc(S(=O)(=O)Nc2ccc3c(c2)C(=O)N([C@@H](C)CO)C[C@H](C)[C@@H](CN(C)Cc2ccc(Oc4ccccc4)cc2)O3)cc1

Reference: PubChem BioAssay AID720597 (Broad Institute, 2013)
